Molecules are shown by their SMILES. Where “and” joins values, the source holds several entries; their conditions need not be identical. Equal values may be shown once.

For one assay, the target named is T1, Serine/threonine-protein kinase Sgk2 (Homo sapiens) (UniProt Q9HBY8).
T1 sequence (whole entry): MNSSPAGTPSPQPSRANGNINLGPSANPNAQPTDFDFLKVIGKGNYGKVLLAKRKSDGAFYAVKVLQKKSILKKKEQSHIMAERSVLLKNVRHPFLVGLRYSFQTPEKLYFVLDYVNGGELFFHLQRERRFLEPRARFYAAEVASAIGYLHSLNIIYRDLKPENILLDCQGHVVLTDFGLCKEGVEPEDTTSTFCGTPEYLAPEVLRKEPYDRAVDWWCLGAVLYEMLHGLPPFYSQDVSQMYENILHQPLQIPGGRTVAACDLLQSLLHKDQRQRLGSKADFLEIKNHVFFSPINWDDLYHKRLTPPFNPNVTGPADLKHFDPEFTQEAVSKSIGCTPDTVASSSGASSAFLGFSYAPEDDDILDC
To be noted: at 1 µM.
What is called inhibition is the drop in the measured response relative to a control, in per cent. As to `CCCNc1cccc(-n2ncc3c(N/N=C/c4ccncc4)ncnc32)c1`, the inhibition was determined as 10.9%.

Consider `COC(=O)Nc1nc2ccc(Oc3ccc(NC(=O)Nc4cc(C(F)(F)F)ccc4F)cc3)cc2s1`, for which the inhibition turned out to be 0.53%.

In the case of `N#Cc1ccc2c(-c3ccnc(NC4CC4)n3)c(-c3ccc(F)cc3)nn2c1`, the inhibition is -1.14%.

As for `Fc1cccc(COc2ccc(Nc3ncncc3C#Cc3ccccc3)cc2Cl)c1`, the inhibition amounted to 8.63%.

For the compound `NS(=O)(=O)c1cccc(N/C=C2\C(=O)Nc3ccccc32)c1`, the inhibition worked out at 11.5%.

For the compound `COc1ccccc1-c1cc(/C=C2\C(=O)Nc3ncc(Br)cc32)cc(Br)c1O`, the inhibition came out at 2.58%.

For `COC(=O)Nc1nc2cc(Oc3ccc(NC(=O)Nc4ccccc4)cc3)ccc2[nH]1`, the inhibition is 3.69%.

Turning to `O=C(O[C@H]1CN[C@H](C#Cc2cc3ncnc(Nc4ccc5c(cnn5Cc5ccccc5)c4)c3s2)C1)N1CCOCC1`, the inhibition was 4.74%.

With `CCn1c(-c2nonc2N)nc2cncc(C(=O)NCCNC)c21`, the inhibition was determined as 17.7%.

In the case of `Cc1cc(O)cc(C)c1/C=C/c1cncc(C(=O)OC(C)(C)C)c1`, the inhibition was 4.38%.

As for `N#Cc1cccc(Nc2ncc(-c3ccccc3)o2)c1`, the inhibition is -1.67%.

Regarding `CNC(=O)c1sc(-n2cnc3cc(OC)c(OC)cc32)cc1OCc1ccccc1C(F)(F)F`, the inhibition was determined as 2.63%.

With `COc1ccc2ncn(-c3cc(O[C@H](C)c4ccccc4C(F)(F)F)c(C(N)=O)s3)c2c1`, the inhibition was found to be 0.53%.

Consider `COc1ccc(-c2nn3ncccc3c2-c2ccnc(Nc3ccc(F)c(F)c3)n2)cc1`, for which the inhibition was 7.74%.

For the compound `Cc1cc(O)cc(C)c1/C=C/c1cncc(C(N)=O)c1`, the inhibition came out at 3.1%.

As to `Fc1ccc(Nc2nccc(-c3c(-c4ccc(C(F)(F)F)cc4)nn4ncccc34)n2)cc1F`, the inhibition was -0.85%.

In the case of `c1ccc(-c2n[nH]cc2-c2ccnc(-c3ccc(OCCn4ccnc4)cc3)c2)nc1`, the inhibition was determined as 0.22%.

As to `COc1cc(N2CCN(C(C)C)CC2)ccc1Nc1nc(Nc2cccc(F)c2C(=O)O)c2cc[nH]c2n1`, the inhibition was 3.35%.

For `CS(=O)(=O)Nc1ccc(-c2cc(-c3ccccc3)cc(C(N)=O)c2N)cc1`, the inhibition was determined as 0.51%.

As for `Nc1ncnc2occ(-c3ccc(NC(=O)Nc4cc(C(F)(F)F)ccc4F)cc3)c12`, the inhibition was 2.34% and 2.65%.

`COc1cc2c(cc1Nc1nc(Nc3cccc(F)c3C(N)=O)c3cc[nH]c3n1)N(C(=O)CN1CCN(C(C)C)CC1)CC2`: the inhibition stood at 0.58%.

On to `CCS(=O)(=O)c1ccc(OC)c(Nc2ncc(-c3cccc(C(C)=O)c3)o2)c1`, for which the inhibition amounted to 3.41%.

Regarding `CC(C)c1ccc(-c2cc(-c3c[nH]nc3-c3ccccn3)ccn2)cc1`, the inhibition was 3.85%.

Consider `O=C(O[C@H]1CN[C@H](C#Cc2cc3ncnc(Nc4ccc5c(ccn5Cc5cc(F)ccc5F)c4)c3s2)C1)N1CCOCC1`, for which the inhibition came out at 0.96%.

Regarding `CN(c1ccc(NC(=O)NCCN2CCOCC2)cc1)c1ccnc(Nc2ccc(CS(C)(=O)=O)cc2)n1`, the inhibition is 3.1%.

For the compound `NS(=O)(=O)c1ccc(N/N=C2\C(=O)Nc3cccc(CCc4ccncc4)c32)cc1`, the inhibition is -0.79%.

In the case of `CNC(=O)c1cncc(/C=C/c2ccccc2C)c1`, the inhibition is 0.66%.

For `CN1CCC(C(=O)Nc2n[nH]c3nc(-c4ccc(O)cc4)c(Br)cc23)CC1`, the inhibition was 6.79% and 6.21%.

With `COc1c(C(N)=O)cc(-c2ccc(Cl)cc2)cc1-c1ccc(S(N)(=O)=O)cc1`, the inhibition worked out at 5%.

Turning to `CN1CCN(Cc2ccc(-c3cc4ncnc(Nc5ccc(OCc6cccc(F)c6)c(Cl)c5)c4s3)o2)CC1`, the inhibition was 1.46% and 3.55%.

As to `NC(=O)c1ccc2c(-c3ccnc(NCCCO)n3)c(-c3ccc(F)cc3)nn2c1`, the inhibition amounted to 1.91%.

The target of a further assay is T2, Serine/threonine-protein kinase Sgk3 (Homo sapiens) (UniProt Q96BR1).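 Further: reported percentages are averaged inhibition values against SGK3.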
T2 sequence (whole entry): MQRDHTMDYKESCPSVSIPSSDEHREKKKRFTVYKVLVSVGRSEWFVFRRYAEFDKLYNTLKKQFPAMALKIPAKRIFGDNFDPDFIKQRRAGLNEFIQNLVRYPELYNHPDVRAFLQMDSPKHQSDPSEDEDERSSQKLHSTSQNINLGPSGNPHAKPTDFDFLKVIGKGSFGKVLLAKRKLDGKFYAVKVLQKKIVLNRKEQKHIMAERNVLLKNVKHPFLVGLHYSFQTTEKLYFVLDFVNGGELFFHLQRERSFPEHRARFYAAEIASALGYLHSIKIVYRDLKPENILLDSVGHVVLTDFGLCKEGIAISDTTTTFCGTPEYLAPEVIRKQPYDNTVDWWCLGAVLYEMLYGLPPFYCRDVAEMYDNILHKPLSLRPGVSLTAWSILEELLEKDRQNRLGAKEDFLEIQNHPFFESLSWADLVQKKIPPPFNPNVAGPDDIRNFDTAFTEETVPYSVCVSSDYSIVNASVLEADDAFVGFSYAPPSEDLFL
The settings on record: at 0.1 µM.
`CCCNc1cccc(-n2ncc3c(N/N=C/c4ccncc4)ncnc32)c1`: the inhibition is 3.53%.

Regarding `COC(=O)Nc1nc2ccc(Oc3ccc(NC(=O)Nc4cc(C(F)(F)F)ccc4F)cc3)cc2s1`, the inhibition amounted to 1.37%.

With `N#Cc1ccc2c(-c3ccnc(NC4CC4)n3)c(-c3ccc(F)cc3)nn2c1`, the inhibition was determined as 2.02%.

In the case of `Fc1cccc(COc2ccc(Nc3ncncc3C#Cc3ccccc3)cc2Cl)c1`, the inhibition was 5.19%.

In the case of `NS(=O)(=O)c1cccc(N/C=C2\C(=O)Nc3ccccc32)c1`, the inhibition was 6%.

With `COc1ccccc1-c1cc(/C=C2\C(=O)Nc3ncc(Br)cc32)cc(Br)c1O`, the inhibition worked out at 4.46%.

Consider `COC(=O)Nc1nc2cc(Oc3ccc(NC(=O)Nc4ccccc4)cc3)ccc2[nH]1`, for which the inhibition is 3.38%.

In the case of `O=C(O[C@H]1CN[C@H](C#Cc2cc3ncnc(Nc4ccc5c(cnn5Cc5ccccc5)c4)c3s2)C1)N1CCOCC1`, the inhibition is -2.07%.

On to `CCn1c(-c2nonc2N)nc2cncc(C(=O)NCCNC)c21`, for which the inhibition stood at 21.3%.

Consider `Cc1cc(O)cc(C)c1/C=C/c1cncc(C(=O)OC(C)(C)C)c1`, for which the inhibition was 3.8%.

On to `N#Cc1cccc(Nc2ncc(-c3ccccc3)o2)c1`, for which the inhibition was 2.18%.

For `CNC(=O)c1sc(-n2cnc3cc(OC)c(OC)cc32)cc1OCc1ccccc1C(F)(F)F`, the inhibition turned out to be 3.8%.

For the compound `COc1ccc2ncn(-c3cc(O[C@H](C)c4ccccc4C(F)(F)F)c(C(N)=O)s3)c2c1`, the inhibition was -0.12%.

For the compound `COc1ccc(-c2nn3ncccc3c2-c2ccnc(Nc3ccc(F)c(F)c3)n2)cc1`, the inhibition came to 5.09%.

On to `Cc1cc(O)cc(C)c1/C=C/c1cncc(C(N)=O)c1`, for which the inhibition came out at 1.2%.

In the case of `Fc1ccc(Nc2nccc(-c3c(-c4ccc(C(F)(F)F)cc4)nn4ncccc34)n2)cc1F`, the inhibition turned out to be 2.84%.

On to `c1ccc(-c2n[nH]cc2-c2ccnc(-c3ccc(OCCn4ccnc4)cc3)c2)nc1`, for which the inhibition came to 0.55%.

On to `COc1cc(N2CCN(C(C)C)CC2)ccc1Nc1nc(Nc2cccc(F)c2C(=O)O)c2cc[nH]c2n1`, for which the inhibition is 3.6%.

For `CS(=O)(=O)Nc1ccc(-c2cc(-c3ccccc3)cc(C(N)=O)c2N)cc1`, the inhibition was 0.13%.

Take `Nc1ncnc2occ(-c3ccc(NC(=O)Nc4cc(C(F)(F)F)ccc4F)cc3)c12`: the inhibition was 1.18% and 0.24%.

Turning to `COc1cc2c(cc1Nc1nc(Nc3cccc(F)c3C(N)=O)c3cc[nH]c3n1)N(C(=O)CN1CCN(C(C)C)CC1)CC2`, the inhibition was 0.73%.

Turning to `CCS(=O)(=O)c1ccc(OC)c(Nc2ncc(-c3cccc(C(C)=O)c3)o2)c1`, the inhibition was 1.59%.

`CC(C)c1ccc(-c2cc(-c3c[nH]nc3-c3ccccn3)ccn2)cc1`: the inhibition was determined as 0.19%.

In the case of `O=C(O[C@H]1CN[C@H](C#Cc2cc3ncnc(Nc4ccc5c(ccn5Cc5cc(F)ccc5F)c4)c3s2)C1)N1CCOCC1`, the inhibition is 3.53%.

Consider `CN(c1ccc(NC(=O)NCCN2CCOCC2)cc1)c1ccnc(Nc2ccc(CS(C)(=O)=O)cc2)n1`, for which the inhibition came to 4.46%.

With `NS(=O)(=O)c1ccc(N/N=C2\C(=O)Nc3cccc(CCc4ccncc4)c32)cc1`, the inhibition was -1.13%.

Regarding `CNC(=O)c1cncc(/C=C/c2ccccc2C)c1`, the inhibition was 1.58%.

On to `CN1CCC(C(=O)Nc2n[nH]c3nc(-c4ccc(O)cc4)c(Br)cc23)CC1`, for which the inhibition is 1.96% and 6.46%.

Turning to `COc1c(C(N)=O)cc(-c2ccc(Cl)cc2)cc1-c1ccc(S(N)(=O)=O)cc1`, the inhibition amounted to 1.37%.

On to `CN1CCN(Cc2ccc(-c3cc4ncnc(Nc5ccc(OCc6cccc(F)c6)c(Cl)c5)c4s3)o2)CC1`, for which the inhibition was 1.48% and 4.43%.

Regarding `NC(=O)c1ccc2c(-c3ccnc(NCCCO)n3)c(-c3ccc(F)cc3)nn2c1`, the inhibition is 2.16%.

Source of the values: ChEMBL document CHEMBL1961873, “Compounds: GSK PKIS; Assays: Nanosyn kinase panel” (2012).
